PubChem BioAssay AID372 (MTDP, 2006)
In all, about 100,000 compounds went through this assay and about 770 (0.77%) were called active. The full list was thinned out, with actives kept by preference. Unmarked numbers belong to inactive results. Cut-off read from the data, not from the text of the source: active = inhibition above about 50%; inactive = the rest.

molecular target: Gag-Pol polyprotein (Human immunodeficiency virus type 1 group M subtype B (isolate HXB2)) (UniProt P04585); experiment: RNase H inhibition, HIV 1 Gag Pol polyprotein, FRET biochemical assay, screening (AID 372); settings: HIV-1 RT RNase H, FRET RNA/DNA substrate fluorescence; at 10 µM; active compounds read high

Compound	inhibition
CN1c2ccccc2-c2ccccc2C12C=Cc1cc(Br)cc(Br)c1O2 (stereo unspecified)	17%
COc1ccc([N+](=O)[O-])cc1N(CC(O)CN1CCCCC1)S(=O)(=O)c1ccc(C)cc1 (stereo unspecified)	12%
Brc1ccc(N2COc3ccc4ccccc4c3C2)cc1	18%
COC(=O)C1=C(C)N(Cc2ccccc2)C(=O)/C1=C\c1c(Cl)cccc1Cl	47%
COc1ccc(Nc2ccc(N)cc2)cc1	19%
O=C1S/C(=C/c2ccccc2)C(=O)N1CNc1ccc(I)cc1	3%
COc1ccc(CC(=O)Nc2ccc(Br)cc2C)cc1OC	50% (active)
O=C1NC(=O)N(c2ccccc2)C(=O)/C1=C\c1ccc(-c2ccc([N+](=O)[O-])cc2)o1	7%
Nc1ccc[n+](CC(=O)c2ccccc2)c1	2%
COc1ccc(CCNC(=O)COc2ccc(Br)cc2)cc1OC	1%
CCOc1ccccc1N1COc2ccc3ccccc3c2C1	14%
Cc1sc(NC(=O)c2ccccc2C(=O)O)c(C#N)c1C	3%
Oc1ccc(/C=N/Nc2nncc(-c3ccccc3)n2)c(O)c1	23%
COc1cc(/C=C2/SC(=S)NC2=O)ccc1OCc1ccccc1C#N	46%
COc1ccccc1CC(=O)Nc1cccc(Br)c1	67% (active)
Cc1ccc(C)c(N(CC(=O)Nc2c(C)n(C)n(-c3ccccc3)c2=O)S(=O)(=O)c2ccccc2)c1	3%
COc1ccc(/C=C\C(=O)c2c(-c3ccccc3)c3cc(C)ccc3[nH]c2=O)cc1	7%
C#CCOc1ccc(C=C2C(=O)NC(=S)NC2=O)cc1Br	19%
OCc1ccc(-c2cccc(Cl)c2)o1	28%
O=C1NC(=S)N(c2cccc(Cl)c2Cl)C(=O)/C1=C/c1ccc(I)o1	45%
Cc1cccc(N2CCN(CN3C(=O)/C(=C/c4ccc(C)o4)SC3=S)CC2)c1	2%
COc1ccccc1N1C(=O)/C(=C/C(C)=C/c2ccccc2)SC1=S	13%
Cc1ccc(C(=O)NC(=S)Nc2cc(Cl)cc(Cl)c2)cc1C	50% (active)
Cc1ccccc1Cn1cc(C=C2C(=O)NC(=O)NC2=O)c2ccccc21	43%

Compound	inhibition
COc1cc(/C=N/n2c(-c3ccc(C)cc3)n[nH]c2=S)ccc1O	8%
COc1ccc(/C=C2/C(=O)NC(=O)N(Cc3ccco3)C2=O)cc1C	12%
Cc1cccc(-c2nc3cc(NC(=O)Cc4ccc(Cl)cc4)ccc3o2)c1	53% (active)
COc1ccc(Cc2nc3ccccc3c(=O)n2/N=C/c2c[nH]c3ccccc23)cc1OC	52% (active)
O=C1c2ccccc2NC(c2ccccc2O)N1c1ccc(Cl)cc1 (stereo unspecified)	12%
O=C(Nc1cccc(Cl)c1)OCCOc1cccc(F)c1	58% (active)
CC(=O)C1=C(Nc2ccc(Br)cc2)CC(C)(O)C(C(C)=O)C1c1ccc([N+](=O)[O-])cc1 (stereo unspecified)	4%
COc1ccc(/C=C2\SC(=S)N(c3cccc(F)c3)C2=O)cc1O	7%
CCSc1nnc(NC(=O)COc2ccc(Cl)cc2Cl)s1	22%
CCc1ccc(-c2nc3cc(NC(=O)c4ccc(C)c([N+](=O)[O-])c4)ccc3o2)cc1	35%
Cc1n[nH]c(C)c1Sc1ccc(Br)cc1	50% (active)
O=c1[nH]c(-c2ccc(Br)cc2)nc2ccccc12	13%
COc1cccc(/C=C/c2nc3ccccc3c(=O)n2-c2cccc([N+](=O)[O-])c2)c1O	27%
COc1ccc(C(=O)NC(=S)Nc2cc(-c3nc4ccccc4s3)ccc2Cl)cc1	50% (active)
Cc1cc(OCc2nc(-c3ccc(Cl)cc3Cl)no2)ccc1Br	7%
O=C(O)c1ccccc1C(=O)Nc1ccc2c(c1)C(=O)c1ccccc1C2=O	0%
CC(c1ccccc1)c1nnc(NC(=O)Nc2ccc(Cl)cc2Cl)s1 (stereo unspecified)	36%
Oc1ccccc1C(=S)N1CCOCC1	24%
CC(=O)NN1C(=O)/C(=C\c2ccc(I)o2)SC1=S	0%
O=C(Nc1ncccc1Cl)C1CCCO1 (stereo unspecified)	18%
CC(c1ccccc1)C1CC(=O)N(c2ccc(F)cc2)C1=O (stereo unspecified)	0%
CCOc1ccc(C(=O)Nc2ccc(CC)cc2)cc1[N+](=O)[O-]	9%
O=C(O)COc1ccc(N2C(=O)C=CC2=O)cc1	35%
Cc1ccc(C)c(OCCOc2c(Cl)cc(Cl)cc2/C=C2\SC(=S)NC2=O)c1	33%

Compound	inhibition
COc1ccc(C(=O)Nc2ccc(-c3nc4cc(C)ccc4o3)cc2)cc1Br	23%
O=C(O)C1C2CC=CC2c2cc(Oc3ccccc3)cc3c2N1CC1CC=CC31 (stereo unspecified)	40%
CN1c2ccccc2-c2ccccc2C12C=Cc1cc(Br)ccc1O2 (stereo unspecified)	6%
COc1ccccc1/C=C(\C#N)C(N)=O	0%
Cc1ccc(-c2ccccc2)n1-c1cccc2cccnc12	7%
COc1ccc(C2CC(c3ccc(Cl)cc3)=NN2c2nc(-c3ccc(C)cc3)cs2)cc1OC (stereo unspecified)	3%
Cc1ccc(C(C)C)c(OCC(=O)Nc2cccc(Cl)c2C)c1	15%
O=C1c2cccc3c(Cl)ccc(c23)C(=O)N1O	15%
CCOC(=O)C1=C(C)N=c2s/c(=C\c3ccc(O)c(OC)c3)c(=O)n2C1c1cc(OC)ccc1OC (stereo unspecified)	0%
O=C(CCCN1C(=O)c2cccc3cccc(c23)C1=O)OCc1ccc2c(c1)OCO2	31%
Cc1ccc(/C=C2\SC(=S)N(CCCC(=O)NCCc3ccccc3)C2=O)cc1	57% (active)
CCC(=O)Nc1ccc2nc(SCC(=O)Nc3ccc(C(C)=O)cc3)sc2c1	14%
Cc1ccc(Cl)cc1NC(=O)C(=O)NN=C1CCN(C)CC1	0%
CCOC(=O)CNC(=O)c1ccc([N+](=O)[O-])cc1	4%
Cc1cccc2c(Nc3ccccc3)c3ccccc3nc12	17%
COc1ccc(Cl)cc1C(=O)Nc1ccc(Cl)c(-c2nc3ncccc3o2)c1	57% (active)
Cc1ccc2cccc(OS(=O)(=O)c3ccc(Cl)c(C)c3Cl)c2n1	52% (active)
N#C/C(=C/Nc1cccc(Cl)c1Cl)c1nc(-c2ccc3c(c2)OCO3)cs1	58% (active)
COC(=O)CSc1nc(N)c(C#N)c(-c2ccc(OC)cc2)c1C#N	4%
O=C(COc1ccc([N+](=O)[O-])cc1)Nc1ccc2oc(-c3ccccc3F)nc2c1	49%
COc1ccc(-n2nc3ccc(NC(=O)c4ccc(C)c(C)c4)cc3n2)cc1	8%
CCOc1ccccc1OCCOc1cccc(Br)c1	3%
Cc1cc(I)ccc1NC(=O)c1ccccc1F	8%
Cc1cc2ncn(S(=O)(=O)c3cc([N+](=O)[O-])ccc3Cl)c2cc1C	57% (active)

Compound	inhibition
O=C(COc1ccccc1Cl)NNC(=O)c1cc2ccccc2cc1O	6%
COc1ccc(CCNC(=O)COc2ccccc2OC)cc1OC	1%
Cc1oc2ccc(OCc3ccc([N+](=O)[O-])cc3)cc2c1C(=O)OC(C)C	13%
O=C(Nc1cccc(C(F)(F)F)c1)c1ccc(I)cc1	1%
Cc1ccc(N2C(=O)NC(=O)/C(=C/c3ccc(-c4ccc(Cl)cc4Cl)o3)C2=O)cc1	36%
COc1ccc(I)cc1S(=O)(=O)Oc1cccc2ccc(C)nc12	25%
CN1C(=O)/C(=C\c2ccc(Sc3ccc(Cl)cc3)o2)SC1=S	22%
COc1cc(NC(=O)c2cccc(Br)c2)ccc1NC(=O)c1cc2ccccc2o1	51% (active)
COc1cc(-c2csc(/C(C#N)=C/Nc3cccc(F)c3)n2)ccc1O	57% (active)
CCOc1ccc(N(CC(=O)NC(C)CC)S(=O)(=O)c2ccc(Br)cc2)cc1 (stereo unspecified)	5%
Cc1ccc(-c2nc3ccccc3s2)cc1NC(=O)COc1ccccc1	10%
CCOC(=O)c1sc(NC(=O)COc2ccccc2C)c(C(=O)OCC)c1C	19%
Cc1nc2sccn2c1-c1csc(Nc2ccc([N+](=O)[O-])cc2)n1	69% (active)
COc1cc(/C=N/N2C(=O)C3C4C=CC(C4)C3C2=O)cc(I)c1OC (stereo unspecified)	0%
NC(=O)c1cccc2c1NC(C(=O)O)C1CC=CC21 (stereo unspecified)	22%
Cc1ccc(S(=O)(=O)Oc2ccc(/C=C3\SC(=S)NC3=O)cc2)cc1[N+](=O)[O-]	57% (active)
Cc1cc(C)c2oc(-c3ccc(C)c(NC(=O)COc4ccccc4C)c3)nc2c1	55% (active)
O=C(NC(=S)Nc1cc([N+](=O)[O-])ccc1Cl)c1ccccc1Br	18%
COc1ccccc1C1NC(=S)NC(C)=C1C(C)=O (stereo unspecified)	5%
Cc1nc(SCC(=O)c2ccc(O)c(O)c2)n[nH]1	42%
CCc1cc(CC)c(/C=N/O)c(CC)c1/C=N/O	0%
Cc1cccc(C2=N/C(=C/c3ccc([N+](=O)[O-])cc3)C(=O)N2c2ccc(O)cc2)c1	44%
Cc1ccc(NCCCC(=O)N/N=C/c2cccs2)cc1	12%
COc1ccc(-c2cc(C(=O)NCc3ccco3)c3ccccc3n2)cc1	14%
